PubChem BioAssay (NCI)
Compounds without any hit were thinned out: in the full panel of roughly 79,000, 15% have a hit. Cut-off read from the data, not from the text of the source: active = growth inhibition above about 70%; inactive = the rest.

Experiments:
[1] = NCI Yeast Anticancer Drug Screen. Data for the rad50 strain (AID 155);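 note: 0% = growth of vehicle-only cultures of the same strain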; conditions: S. cerevisiae rad50 strain growth inhibition; at 50.0 µM; stronger effect = higher value
Method in brief: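 Readout: growth inhibition relative to vehicle-treated cultures. Compound exposure was carried out in a genetically defined yeast strain deficient in DNA damage repair.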

[2] = NCI Yeast Anticancer Drug Screen. Data for the mec2-1 strain (AID 157); conditions: S. cerevisiae mec2-1 strain, at 50.0 µM, stronger effect = higher value
Method in brief: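 Cells of the genetically defined mec2-1 yeast strain are incubated with test compound. Inhibition of growth is calculated against vehicle-treated controls.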

[3] = NCI Yeast Anticancer Drug Screen. Data for the sgs1 mgt1 strain (AID 161);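 note: 0% = growth of cultures given vehicle only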; conditions: S. cerevisiae sgs1 mgt1 strain, at 50.0 µM, stronger effect = higher value
Method in brief: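 Read-out: growth inhibition vs vehicle controls. Cells: mutant yeast strain deficient in DNA damage repair.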

[4] = NCI Yeast Anticancer Drug Screen. Data for the cln2 rad14 strain (AID 165);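 note: 0% = growth equal to vehicle treated cultures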; conditions: S. cerevisiae cln2 rad14 strain, at 50.0 µM, stronger effect = higher value
Method in brief: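 The screen exposed genetically defined yeast (cln2 rad14) to test compounds and scored growth inhibition relative to vehicle-treated controls.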

[5] = NCI Yeast Anticancer Drug Screen. Data for the bub3 strain (AID 167); conditions: S. cerevisiae bub3 mutant strain, at 50.0 µM, stronger effect = higher value
Method in brief: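 Readout: yeast growth inhibition, expressed relative to vehicle-only wells. The test organism is a mutant strain from a panel with lesions in DNA repair or checkpoint genes.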

[6] = NCI Yeast Anticancer Drug Screen. Data for the mlh1 rad18 strain (AID 175); conditions: S. cerevisiae mlh1 rad18 strain growth inhibition; at 50.0 µM; stronger effect = higher value
Method in brief: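 Compound-treated yeast growth, normalised to vehicle controls. Strain bears defined DNA repair mutations.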

Measured: growth inhibition

Nc1ncnc2c1c1c(=O)[nH]c(=O)[nH]c1n2C1OC(CO)C(O)C1O (stereo unspecified)
inactive: [1] -1.95% | [2] 1.8% | [3] 7.35% | [4] 2.15% | [5] -7.55% | [6] -44.5%

Cc1cccc(OCCCCCl)c1
inactive: [1] -18% | [2] -9.7% | [3] -8.25% | [4] 10.4% | [5] -20.6% | [6] -9.3%

N#CCCC1(CCC#N)CCCCCCCCC(CCC#N)(CCC#N)C(=O)C1=O
inactive: [1] -8.7% | [2] -7.2% | [3] -5.15% | [4] 6.65% | [5] 2.4% | [6] 14.7%

Cc1[nH]nc(C(=O)O)c1[N+](=O)[O-]
inactive: [1] 35.6% | [2] 11.3% | [3] 20.2% | [4] -25.7% | [5] -3.2% | [6] 8.2%

OCC1(OC2OC(CF)C(O)C(O)C2O)OC(CF)C(O)C1O (stereo unspecified)
inactive: [1] -1.1% | [2] 0.75% | [3] -5.65% | [4] -23.5% | [5] 3.3% | [6] 3.85%

CCC(=O)Nc1cccc([N+](=O)[O-])c1OC
inactive: [1] -5.35% | [2] 23.4% | [3] -7.45% | [4] -52.2% | [5] 9.15% | [6] -15.2%

C/C(=C/c1ccccc1)C(=O)O
inactive: [1] -3.8% | [2] -18.8% | [3] -22% | [4] -20.1% | [5] -20.8% | [6] -2.45%

CCN(CC)c1nc(NNS(=O)(=O)c2ccccc2)nc(N(CC)CC)n1
inactive: [1] -3.6% | [2] -5.2% | [3] 4.3% | [4] -13.1% | [5] -4.3% | [6] 11%

Cc1[nH]c(=O)[nH]c(=O)c1N
inactive: [1] 4.8% | [2] -10.4% | [3] -28.9% | [4] -19.4% | [5] -2.9% | [6] 2%

CN(O)C(=O)c1ccccc1
inactive: [1] 5.45% | [2] -8.4% | [3] -6.35% | [4] 11.9% | [5] 15.1% | [6] 16.9%

Cc1c(C(=O)CC(=O)C(=O)Nc2ccc(Cl)cc2)[n+](=O)c2ccccc2n1[O-]
inactive: [1] 9.9% | [2] -2.25% | [3] 0.65% | [4] 19.4% | [5] 8.35% | [6] -0.3%

COc1ccc(/C=C/C2=CC(=O)CC(/C=C/c3ccc(OC)c(OC)c3)C2)cc1OC (stereo unspecified)
inactive: [1] 45% | [2] 46.5% | [3] 28.9% | [4] 49.6% | [5] 58.6% | [6] 43.9%

CCN(CC)CCN(C(=Nc1ccccc1)N1CCOCC1)c1ccccc1
inactive: [1] -19.8% | [2] -40.5% | [3] 3.6% | [4] -3.8% | [5] 4.8% | [6] -11.9%

COC(=O)N(c1ccccc1)c1ccccn1
inactive: [1] -16.6% | [2] -9.95% | [3] -10.2% | [4] 10.7% | [5] 4.3% | [6] -22.6%

Cc1cccc(C(=O)OCc2ccccc2CN2CCCC2)c1
inactive: [1] 1.5% | [2] -7.75% | [3] -10.1% | [4] 2.85% | [5] -2.05% | [6] -1.45%

CSc1ccc(/C=C/c2ccnc3ccccc23)cc1
inactive: [1] 11.8% | [2] 14.8% | [3] 20.7% | [4] -12.3% | [5] 4.7% | [6] 7.95%

CC[N+](C)(CC)CCOC(=O)C(C1=CCCCC1)C1(O)CCCCC1 (stereo unspecified)
inactive: [1] 3.05% | [2] -15.8% | [3] -27.5% | [4] -48.9% | [5] 2.5% | [6] -16.6%

COc1cc([N+](=O)[O-])c(OC)cc1N
inactive: [1] 2.45% | [2] -8.3% | [3] -13.1% | [4] -27.4% | [5] -27.4% | [6] 27.6%

ONc1ccc(Cl)cc1
inactive: [1] -8.85% | [2] -11.8% | [3] -2.7% | [4] -10.8% | [5] 21.1% | [6] -6.6%

COc1ccc(SC2=CC(=O)c3ccccc3C2=O)cc1
inactive: [1] 41% | [2] 11.2% | [3] 34.2% | [4] -16.4% | [5] -11.6% | [6] 30.6%

CN1N=CSC12C(=O)N(c1ccc(Cl)cc1)C(=O)N2c1ccc(Cl)cc1 (stereo unspecified)
inactive: [1] 18.1% | [2] 3.6% | [3] 11.2% | [4] 30.4% | [5] 51% | [6] 11.9%
